Molecules are shown by their SMILES. Calls of active or inactive are those of the source. Calls come from the whole dose curve.
Potency is the fitted concentration of half-maximal effect.

Chain of Glucocorticoid receptor (Homo sapiens) (P04150 whole entry, looked up, the tested form may be a part): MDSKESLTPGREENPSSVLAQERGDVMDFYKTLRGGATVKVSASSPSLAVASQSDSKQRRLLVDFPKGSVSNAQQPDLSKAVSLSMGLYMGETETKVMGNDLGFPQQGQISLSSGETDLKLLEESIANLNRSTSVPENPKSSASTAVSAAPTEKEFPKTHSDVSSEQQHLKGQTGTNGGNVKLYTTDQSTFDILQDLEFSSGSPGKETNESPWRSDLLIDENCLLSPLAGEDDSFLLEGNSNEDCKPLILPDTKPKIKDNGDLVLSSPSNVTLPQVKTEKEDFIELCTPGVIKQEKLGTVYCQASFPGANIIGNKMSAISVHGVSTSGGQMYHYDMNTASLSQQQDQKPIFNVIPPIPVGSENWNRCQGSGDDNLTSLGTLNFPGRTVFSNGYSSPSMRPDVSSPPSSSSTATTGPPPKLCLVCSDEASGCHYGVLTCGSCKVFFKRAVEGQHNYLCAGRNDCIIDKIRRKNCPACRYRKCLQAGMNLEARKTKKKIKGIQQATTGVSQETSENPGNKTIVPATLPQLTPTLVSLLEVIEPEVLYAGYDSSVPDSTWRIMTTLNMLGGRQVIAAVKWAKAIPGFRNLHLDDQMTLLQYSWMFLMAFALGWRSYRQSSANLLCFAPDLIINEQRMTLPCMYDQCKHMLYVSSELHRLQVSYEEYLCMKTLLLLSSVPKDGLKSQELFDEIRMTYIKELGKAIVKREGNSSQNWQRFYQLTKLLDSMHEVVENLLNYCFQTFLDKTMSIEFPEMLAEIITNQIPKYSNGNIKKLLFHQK

This test has as its target Glucocorticoid receptor (Homo sapiens) (UniProt P04150). The test can be described thus: GR-EFC Redistribution (AID 451). The settings on record: CHO-K1 GR-EFC translocation, beta-gal luminescence, 2 h. In short, it runs like this: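 Translocation of GR-ED fusion to nuclear EA restores b-gal, read by luminescence after 1 h room-temperature detection. Engineered CHO-K1 biosensor cells, 1,000/well, exposed 2 h at 37 C to titrations up to 46 uM final.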
Regarding `COc1ccc(NC(=O)c2ccc(-c3ccc(-c4noc(C)n4)cc3C)cc2)cc1N1CCN(C)CC1`, the Potency is > 46 µM (inactive).

As to `O=c1cc(-c2ccccc2)[nH]c2nc(Cl)ccc12`, the Potency was > 46 µM (inactive).

`CCCCCCN(CCCCCC)C(=O)Cc1c(-c2ccc(F)cc2)[nH]c2ccccc12`: the Potency is > 46 µM (inactive).

Turning to `O=C(O)c1ccccc1Nc1ccccc1`, the Potency is > 46 µM (inactive).

For the molecule `CC[N+](CC)(CC)CC(=O)Nc1c(C)cccc1C`, the Potency is > 46 µM (inactive).

On to `N#Cc1cc2nc(O)c(O)nc2cc1[N+](=O)[O-]`, for which the Potency was > 46 µM (inactive).

As to `Nn1nnc2ccccc21`, the Potency is > 46 µM (inactive).

On to `O=C1Cc2c([nH]c3ccc(Br)cc23)-c2ccccc2N1`, for which the Potency is > 46 µM (inactive).

For the molecule `O=C(O)/C(=C/c1c(C(=O)O)[nH]c2cc(Cl)cc(Cl)c12)c1ccccc1`, the Potency was > 46 µM (inactive).

For the molecule `N#CC(C#N)=C(N)/C(C#N)=C/c1ccc(O)cc1`, the Potency is > 46 µM (inactive).

For the molecule `O=C(O)Cc1ccc(O)c(O)c1`, the Potency is > 46 µM (inactive).

Consider `O=c1[nH]c(=S)[nH]c(-c2ccccc2)c1Cc1c(O)ccc2ccccc12`, for which the Potency was > 9.22 µM (inactive).

On to `CC(N)=O`, for which the Potency is > 46 µM (inactive).

For the molecule `CCSC(=N)N`, the Potency was > 46 µM (inactive).

Take `CCN(CC)CCOC(=O)c1cc(Cl)c(N)cc1OC`: the Potency is > 46 µM (inactive).

On to `O=c1[nH]c2ccccc2c2ccccc12`, for which the Potency is > 46 µM (inactive).

Take `NS(=O)(=O)c1cccc2c1c([N+](=O)[O-])cc1nc(O)c(O)nc12`: the Potency was > 46 µM (inactive).

Regarding `NOCC(=O)O`, the Potency is > 46 µM (inactive).

Source of the values: PubChem BioAssay (NCATS).
